According to PubChem BioAssay (NCATS):
Results filed as inconclusive are left out. A call without a number means that no potency is given here. The source made the active and inactive calls. Unless noted, calls come from the whole dose curve.

Legend:
[1] = biological target: Bile acid receptor (Homo sapiens) (UniProt Q96RI1); experiment: qHTS assay for small molecule antagonists of farnesoid X receptor signaling (AID 588526)
Summary of the method: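 Concentration-response titrations were fitted to the Hill equation for half-maximal inhibition and maximal response, with data normalised to 50 uM chenodeoxycholic acid and DMSO control wells. Cells: FXR-UAS-bla HEK293T, dialyzed FBS.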

[2] = biological target: Bile acid receptor (Homo sapiens) (UniProt Q96RI1); experiment: qHTS assay for small molecule agonists of farnesoid X receptor signaling (AID 588527); conditions: HEK293T FXR-UAS-bla, beta-lactamase ratio, 16 h; activation: stronger effect = higher value; note: series mostly up to about 77 µM
Summary of the method: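 FXR-UAS-bla HEK293T cells (10% dialyzed FBS) preincubated 5-7 h at 37 C, then compounds at up to 92 uM for 16 h at 37 C. CCF4 beta-lactamase read-out after 2 h RT. Normalized to chenodeoxycholic acid (100 uM) and DMSO; Hill fit gave EC50 and efficacy.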

[3] = biological target: Peroxisome proliferator-activated receptor gamma (Homo sapiens) (UniProt P37231); experiment: qHTS assay for small molecule agonists of peroxisome proliferator-activated receptor gamma signaling (AID 588536; active = well fitted curve in the direction sought with a large enough effect in the signal ratio, with a control signal flat, not every such curve was filed as active; the % refers to the signal ratio; note: potency is the fitted concentration of half-maximal effect)
Sequence of Peroxisome proliferator-activated receptor gamma (Homo sapiens) (P37231 whole entry, looked up): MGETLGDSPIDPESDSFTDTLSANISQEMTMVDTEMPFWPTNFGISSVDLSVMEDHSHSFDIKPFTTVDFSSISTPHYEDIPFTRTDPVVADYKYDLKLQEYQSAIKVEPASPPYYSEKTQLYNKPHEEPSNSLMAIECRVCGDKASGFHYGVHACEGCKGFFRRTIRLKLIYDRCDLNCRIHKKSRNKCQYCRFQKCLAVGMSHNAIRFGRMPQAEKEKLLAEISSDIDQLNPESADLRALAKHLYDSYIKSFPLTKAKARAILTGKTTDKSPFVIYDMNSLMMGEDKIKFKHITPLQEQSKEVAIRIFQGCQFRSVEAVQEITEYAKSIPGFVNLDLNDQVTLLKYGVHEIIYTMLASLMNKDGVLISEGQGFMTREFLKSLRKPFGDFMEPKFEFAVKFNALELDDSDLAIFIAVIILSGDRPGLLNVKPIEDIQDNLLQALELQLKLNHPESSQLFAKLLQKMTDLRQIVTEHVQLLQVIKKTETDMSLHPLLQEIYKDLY
Summary of the method: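 Cells were plated and held 6–6.5 h at 37 C, then compounds were added as a titration series. After a further 16 h, CCF4 dye was loaded for 2 h at room temperature and emission at 460/530 nm recorded.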

[4] = biological target: Peroxisome proliferator-activated receptor gamma (Homo sapiens) (UniProt P37231); experiment: qHTS assay for small molecule antagonists of peroxisome proliferator-activated receptor gamma signaling (AID 588537; active = well fitted inhibition curve with a large enough effect in the signal ratio, with a control signal flat, not every such curve was filed as active; the % refers to the signal ratio;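 note: reporter cells co-stimulated with 50 nM rosiglitazone agonist during compound treatment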)
Summary of the method: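 HEK293 cells, PPAR-gamma-UAS-bla, 3000/well. Pre-incubation 6-6.5 h, 37 C. Compound titration with rosiglitazone 50 nM final, 16 h. CCF4 dye, 2 h RT, dual-emission fluorescence.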

[5] = qHTS assay for small molecule agonists of the antioxidant response element (ARE) signaling pathway (AID 651741; active = well fitted activation curve with a large enough effect in the signal ratio; the % refers to the signal ratio)
Summary of the method: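 Beta-lactamase reporter expression driven by the antioxidant response element in HepG2 cells was detected by fluorescence with LiveBLAzer B/G FRET substrate (2 h, room temperature) following 16 h compound treatment at 37 C.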

[6] = qHTS assay for small molecule activators of the human pregnane X receptor (PXR) signaling pathway (AID 720659; call rule not given here)
[7] = biological target: Cytochrome P450 3A4 (Homo sapiens) (UniProt P08684); experiment: qHTS Assay for Inhibitors and Substrates of Cytochrome P450 3A4 (AID 884; active = well fitted curve in the direction sought with a large enough effect; an effect the other way counts as inactive or inconclusive; note: series mostly up to about 57 µM; nearly all actives have a fitted effect of over 50% in size)
Sequence of Cytochrome P450 3A4 (Homo sapiens) (P08684 whole entry, looked up): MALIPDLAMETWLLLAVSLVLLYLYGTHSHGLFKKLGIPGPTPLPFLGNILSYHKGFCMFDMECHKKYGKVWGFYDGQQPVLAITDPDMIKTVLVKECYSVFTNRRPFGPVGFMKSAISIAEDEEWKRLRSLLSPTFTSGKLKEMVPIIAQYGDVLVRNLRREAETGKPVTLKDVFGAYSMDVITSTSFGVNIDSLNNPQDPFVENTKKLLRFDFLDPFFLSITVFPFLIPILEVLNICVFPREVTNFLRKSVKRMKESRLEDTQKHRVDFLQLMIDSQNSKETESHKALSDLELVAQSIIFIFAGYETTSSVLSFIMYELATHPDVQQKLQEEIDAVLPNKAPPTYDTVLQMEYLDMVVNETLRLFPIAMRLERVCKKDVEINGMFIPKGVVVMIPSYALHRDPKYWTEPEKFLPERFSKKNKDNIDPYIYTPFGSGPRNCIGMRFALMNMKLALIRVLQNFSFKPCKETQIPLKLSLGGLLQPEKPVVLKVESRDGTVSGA
Summary of the method: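 Luminescent readout of luciferin produced by CYP3A4 (20 nM) dealkylation of Luciferin-PPXE, 25 uM (its KM). NADPH-driven reaction ran 60 min at RT after 10 min compound preincubation; data scaled to 57 uM ketoconazole as 100% inhibition.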

[8] = biological target: DNA dC->dU-editing enzyme APOBEC-3G (Homo sapiens) (UniProt Q9HC16); experiment: qHTS for inhibitors of Vif-A3G interactions: Validation (AID 588379; active = well fitted curve in the direction sought with a large enough effect; an effect the other way counts as inactive or inconclusive)
Sequence of DNA dC->dU-editing enzyme APOBEC-3G (Homo sapiens) (Q9HC16 whole entry, looked up): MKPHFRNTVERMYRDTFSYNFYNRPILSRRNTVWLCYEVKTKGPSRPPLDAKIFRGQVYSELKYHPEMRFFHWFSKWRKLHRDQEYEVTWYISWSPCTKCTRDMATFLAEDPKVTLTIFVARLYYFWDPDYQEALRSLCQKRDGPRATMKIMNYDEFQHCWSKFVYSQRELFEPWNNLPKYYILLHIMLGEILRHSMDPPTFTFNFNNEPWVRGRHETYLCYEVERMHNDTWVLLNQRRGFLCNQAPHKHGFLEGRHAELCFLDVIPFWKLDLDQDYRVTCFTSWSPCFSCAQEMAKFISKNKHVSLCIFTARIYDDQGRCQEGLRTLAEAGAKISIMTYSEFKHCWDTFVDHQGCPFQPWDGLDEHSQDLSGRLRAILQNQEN
Summary of the method: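 Yellow fluorescence (Ex 488, Em 500-530) of Vif-coexpressing HeLa A3G-eYFP cells, scanned by Acumen cytometer, reports blocked A3G degradation. Cells plated at 700/well overnight at 37 deg C before compound addition, then a further overnight compound incubation at 37 deg C.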

[9] = biological target: Glucocorticoid receptor (Homo sapiens) (UniProt P04150); experiment: qHTS assay for small molecule antagonists of glucocorticoid receptor signaling (AID 588533; active = well fitted inhibition curve with a large enough effect in the signal ratio, with a control signal flat, not every such curve was filed as active; the % refers to the signal ratio;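 note: cells stimulated with 2 nM dexamethasone as agonist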)
Sequence of Glucocorticoid receptor (Homo sapiens) (P04150 whole entry, looked up): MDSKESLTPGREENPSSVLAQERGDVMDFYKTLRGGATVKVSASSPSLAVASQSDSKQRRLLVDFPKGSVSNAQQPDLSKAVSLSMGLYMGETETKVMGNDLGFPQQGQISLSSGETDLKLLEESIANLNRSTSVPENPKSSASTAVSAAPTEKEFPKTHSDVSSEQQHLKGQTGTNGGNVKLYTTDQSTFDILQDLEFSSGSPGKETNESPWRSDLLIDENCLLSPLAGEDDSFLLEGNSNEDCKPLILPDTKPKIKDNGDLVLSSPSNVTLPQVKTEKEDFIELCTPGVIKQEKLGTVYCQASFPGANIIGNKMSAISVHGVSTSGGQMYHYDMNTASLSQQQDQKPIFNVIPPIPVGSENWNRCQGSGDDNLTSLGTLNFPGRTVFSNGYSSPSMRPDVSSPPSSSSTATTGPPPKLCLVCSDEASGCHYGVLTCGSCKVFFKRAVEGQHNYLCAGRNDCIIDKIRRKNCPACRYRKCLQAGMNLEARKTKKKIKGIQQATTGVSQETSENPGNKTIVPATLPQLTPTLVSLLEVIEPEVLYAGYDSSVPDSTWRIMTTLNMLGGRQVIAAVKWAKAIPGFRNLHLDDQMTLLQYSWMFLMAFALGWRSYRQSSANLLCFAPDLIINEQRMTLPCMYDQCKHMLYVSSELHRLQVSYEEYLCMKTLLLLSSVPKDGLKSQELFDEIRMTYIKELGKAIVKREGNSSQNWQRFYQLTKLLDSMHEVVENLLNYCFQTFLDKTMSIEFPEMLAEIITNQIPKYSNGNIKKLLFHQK
Summary of the method: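 Antagonist-mode qHTS: compound titrations added to GRE-bla HeLa cells, then dexamethasone 2 nM final; 18 h, 37 C. CCF4 FRET fluorescence normalized to dexamethasone and DMSO; IC50 from Hill fit.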

[10] = biological target: Androgen receptor (Homo sapiens) (UniProt P10275); experiment: qHTS assay for small molecule antagonists of androgen receptor signaling (AID 588516; active = well fitted curve in the direction sought with a large enough effect in the signal ratio, with a control signal flat, not every such curve was filed as active; the % refers to the signal ratio)
Sequence of Androgen receptor (Homo sapiens) (P10275 whole entry, looked up): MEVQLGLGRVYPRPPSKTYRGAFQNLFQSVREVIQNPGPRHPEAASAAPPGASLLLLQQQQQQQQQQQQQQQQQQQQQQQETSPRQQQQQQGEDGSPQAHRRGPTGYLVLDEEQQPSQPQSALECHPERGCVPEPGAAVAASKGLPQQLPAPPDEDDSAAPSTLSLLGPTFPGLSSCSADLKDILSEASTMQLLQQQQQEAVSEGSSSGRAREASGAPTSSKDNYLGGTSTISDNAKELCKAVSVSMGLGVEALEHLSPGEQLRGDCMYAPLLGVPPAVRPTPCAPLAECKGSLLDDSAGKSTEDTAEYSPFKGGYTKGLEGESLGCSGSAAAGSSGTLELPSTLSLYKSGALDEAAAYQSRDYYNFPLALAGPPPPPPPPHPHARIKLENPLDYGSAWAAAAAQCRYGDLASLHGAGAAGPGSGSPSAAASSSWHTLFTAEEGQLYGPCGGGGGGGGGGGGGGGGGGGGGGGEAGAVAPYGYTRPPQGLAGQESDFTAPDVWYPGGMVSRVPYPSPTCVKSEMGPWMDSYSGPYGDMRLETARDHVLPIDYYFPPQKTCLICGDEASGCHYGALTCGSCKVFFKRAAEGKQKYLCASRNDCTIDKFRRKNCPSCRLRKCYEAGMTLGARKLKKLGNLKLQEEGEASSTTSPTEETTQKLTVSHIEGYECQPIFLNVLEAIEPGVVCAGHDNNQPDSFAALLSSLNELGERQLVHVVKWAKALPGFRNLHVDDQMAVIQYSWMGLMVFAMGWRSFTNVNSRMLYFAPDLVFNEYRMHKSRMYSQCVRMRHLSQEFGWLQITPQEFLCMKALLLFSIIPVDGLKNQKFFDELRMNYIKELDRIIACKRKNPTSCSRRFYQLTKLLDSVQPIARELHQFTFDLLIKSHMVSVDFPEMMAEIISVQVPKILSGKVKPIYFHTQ
Summary of the method: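 Compounds tested in titration against 10 nM R1881 in AR-responsive bla reporter HEK 293 cells; CCF4 fluorescence (460/530 nm) after 16 h exposure gave IC50 and efficacy.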

[11] = qHTS assay for small molecule activators of the nuclear factor-kappa B (NF-kB) signaling pathway (AID 651749; active = well fitted activation curve with a large enough effect in the signal ratio; the % refers to the signal ratio; note: series mostly up to about 77 µM); conditions: NF-kB-bla ME-180 cells, beta-lactamase FRET ratio, 16 h; activation: stronger effect = higher value
Summary of the method: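 Beta-lactamase reporter expression, controlled by NF-kB response elements in ME-180 cells, was quantified fluorometrically via FRET disruption; cells at 2,000/well had been incubated with 23 nL test compound for 16 hr.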

[12] = biological target: Androgen receptor (Homo sapiens) (UniProt P10275); experiment: qHTS assay for small molecule agonists of androgen receptor signaling (AID 588515; active = well fitted curve in the direction sought with a large enough effect in the signal ratio, with a control signal flat; the % refers to the signal ratio); conditions: AR-UAS-bla HEK293, beta-lactamase ratio, agonist 16 h; stronger effect = higher value
Summary of the method: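 Stimulation of an AR-responsive β-lactamase reporter in GripTite HEK293 cells was measured after 16 h compound exposure at 37 °C, via CCF4 fluorescence after 2 h RT. EC50 from Hill fits, normalized to R1881 at 30 nM.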

[13] = qHTS assay for small molecule antagonists of peroxisome proliferator-activated receptor delta signaling (AID 588535; active = well fitted inhibition curve with a large enough effect in the signal ratio, with a control signal flat, not every such curve was filed as active; the % refers to the signal ratio;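 for max response: cells co-treated with a PPAR-delta agonist as stimulator during compound exposure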); conditions: HEK293T PPARd-UAS-bla, beta-lactamase FRET ratio, 18 h; 460 nm channel
Summary of the method: (§1)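 Compounds tested in titration on PPAR-delta-UAS-bla HEK293T cells grown in charcoal/dextran-stripped serum (2%); beta-lactamase activity read via CCF4 emission at 460 and 530 nm.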

[14] = biological target: Peroxisome proliferator-activated receptor delta (Homo sapiens) (UniProt Q03181); experiment: as above
Sequence of Peroxisome proliferator-activated receptor delta (Homo sapiens) (Q03181 whole entry, looked up): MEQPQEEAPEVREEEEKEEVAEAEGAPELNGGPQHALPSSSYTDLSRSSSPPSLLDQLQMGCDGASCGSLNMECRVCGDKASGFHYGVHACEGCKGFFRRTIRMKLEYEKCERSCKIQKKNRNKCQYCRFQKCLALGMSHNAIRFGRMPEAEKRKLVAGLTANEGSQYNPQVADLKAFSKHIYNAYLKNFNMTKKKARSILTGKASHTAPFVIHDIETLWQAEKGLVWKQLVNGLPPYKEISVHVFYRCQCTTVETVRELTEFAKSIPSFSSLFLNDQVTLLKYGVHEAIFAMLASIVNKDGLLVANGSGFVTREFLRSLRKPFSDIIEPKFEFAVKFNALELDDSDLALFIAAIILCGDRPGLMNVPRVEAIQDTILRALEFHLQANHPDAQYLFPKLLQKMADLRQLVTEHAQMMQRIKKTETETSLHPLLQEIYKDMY
Summary of the method: as §1

[15] = biological target: Cytochrome P450 3A4 (Homo sapiens) (UniProt P08684); experiment: qHTS Assay for Activators of Cytochrome P450 3A4 (AID 885; active = well fitted curve in the direction sought with a large enough effect; an effect the other way counts as inactive or inconclusive; note: nearly all actives have a fitted effect of over 65% in size)
Summary of the method: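 Human CYP3A4 dealkylates Luciferin-PPXE to luciferin, which luciferase detection converts to light. Substrate was at its KM (25uM), buffer 200mM KPO4, reaction 60 min at RT.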

Sequence of Bile acid receptor (Homo sapiens) (Q96RI1 whole entry, looked up): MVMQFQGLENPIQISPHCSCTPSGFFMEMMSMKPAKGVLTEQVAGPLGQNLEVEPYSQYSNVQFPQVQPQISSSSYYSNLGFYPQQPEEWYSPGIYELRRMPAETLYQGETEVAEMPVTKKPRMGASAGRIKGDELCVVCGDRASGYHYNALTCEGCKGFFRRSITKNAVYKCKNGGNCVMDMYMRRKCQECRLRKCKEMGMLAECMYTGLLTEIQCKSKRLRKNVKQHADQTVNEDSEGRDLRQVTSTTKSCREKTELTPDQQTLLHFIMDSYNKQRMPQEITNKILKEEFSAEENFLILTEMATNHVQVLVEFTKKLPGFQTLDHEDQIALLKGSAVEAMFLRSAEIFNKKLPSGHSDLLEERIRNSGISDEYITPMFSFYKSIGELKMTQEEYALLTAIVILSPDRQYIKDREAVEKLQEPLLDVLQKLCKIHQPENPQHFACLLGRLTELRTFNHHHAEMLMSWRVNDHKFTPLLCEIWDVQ

COc1ccc(C(O)(c2cncnc2)C2CC2)cc1 (centres undefined)
Potency [1]: inactive
activation [2]: -0.99% (inactive)
Potency [3]: inactive
Potency [4]: inactive
Potency [5]: inactive
outcome [6]: inactive

CC1=CC(=O)C2=C(C)C[C@H](O)[C@H]3[C@H](C)C(=O)O[C@@H]3C12 (some centres undefined)
Potency [7]: inactive
outcome [8]: inactive

O=[N+]([O-])c1ccc(Oc2ccc(C(F)(F)F)cc2[N+](=O)[O-])cc1
Potency [1]: inactive
activation [2]: -1.37% (inactive)
Potency [9]: inactive
Potency [3]: 3.55 µM (active)
outcome [6]: inactive

CCOP(=S)(OCC)SCC(=O)NC(C)C
Potency [10]: inactive
Potency [1]: inactive
Potency [9]: inactive
Potency [3]: inactive
Potency [4]: inactive
Potency [5]: inactive
activation [11]: 0.608% (inactive)

CCOc1nc(NC)nc(NC(=O)NS(=O)(=O)c2ccccc2C(=O)OC)n1
activation [12]: -6.67% (inactive)
Potency [1]: inactive
activation [2]: -2.84% (inactive)
Potency [9]: inactive
max response [13]: 16.6%
Potency [14]: inactive
Potency [3]: inactive
Potency [4]: inactive
activation [11]: 1.48% (inactive)

COc1ccc(CC2NCC(O)C2OC(C)=O)cc1 (centres undefined)
Potency [7]: inactive
outcome [8]: inactive

c1cc2c(cc1[C@H]1OC[C@@H]3[C@H]1CO[C@H]3c1ccc3c(c1)OCO3)OCO2
Potency [15]: inactive
outcome [8]: inactive

CCOP(=S)(OCC)Oc1cnc2ccccc2n1
Potency [1]: inactive
activation [2]: 1.65% (inactive)
Potency [9]: inactive
max response [13]: 6.57%
Potency [14]: inactive
Potency [4]: inactive
Potency [5]: inactive

C[C@]12[C@H](O)CC3C(CC[C@@H]4C[C@@H](O)CC[C@]34C)[C@@]1(O)CC[C@@H]2C1=CC(=O)OC1 (some centres undefined)
Potency [7]: inactive
outcome [8]: inactive

CC(C)(C)N(NC(=O)c1ccc(Cl)cc1)C(=O)c1ccccc1
activation [12]: 4.02% (inactive)
Potency [10]: inactive
Potency [1]: inactive
activation [2]: 5.56% (inactive)
Potency [9]: inactive
max response [13]: -27.8%
Potency [14]: inactive
Potency [4]: inactive
Potency [5]: inactive

COc1cc2c(cc1OC)-c1c(OC)c(OC)c(CO)c3c1C(C2)N(C)CC3 (centres undefined)
Potency [15]: inactive
outcome [8]: inactive

CN1C[C@@H](CO)C=C2c3cccc4[nH]cc(c34)CC21 (some centres undefined)
Potency [15]: inactive
outcome [8]: inactive

O=c1[nH]c2ccccc2c(=O)o1
Potency [1]: inactive
activation [2]: 0.0754% (inactive)
Potency [9]: inactive
max response [13]: 29.4%
Potency [14]: inactive
Potency [3]: inactive
Potency [4]: inactive
Potency [5]: inactive
activation [11]: -0.747% (inactive)
outcome [6]: inactive

O=CN1CC2CC(C1)c1cccc(=O)n1C2 (centres undefined)
Potency [7]: inactive
outcome [8]: inactive

CCOP(=O)(SC(C)CC)SC(C)CC (centres undefined)
activation [12]: 7.1% (inactive)
Potency [10]: inactive
Potency [1]: inactive
activation [2]: -3.29% (inactive)
Potency [9]: inactive
max response [13]: -10.9%
Potency [14]: inactive
Potency [3]: inactive
Potency [4]: inactive
Potency [5]: inactive
activation [11]: -1.37% (inactive)
outcome [6]: inactive
